# Active and inactive are the calls of the source. No rule for the calls is given here.
# Biological target: Pantothenate synthetase (Mycobacterium tuberculosis (strain ATCC 25618 / H37Rv)) (UniProt P9WIL5)
# Assay: Recombinant Mtb pantothenate synthetase (PanC) inhibitors, coupled enzyme, confirmatory (AID 375);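 also: 0% = full reaction with vehicle and 100% = no enzyme background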
# Conditions: coupled enzyme assay; at 10 µM, hits give high values
# Sequence of Pantothenate synthetase (Mycobacterium tuberculosis (strain ATCC 25618 / H37Rv)) (P9WIL5 whole entry, looked up): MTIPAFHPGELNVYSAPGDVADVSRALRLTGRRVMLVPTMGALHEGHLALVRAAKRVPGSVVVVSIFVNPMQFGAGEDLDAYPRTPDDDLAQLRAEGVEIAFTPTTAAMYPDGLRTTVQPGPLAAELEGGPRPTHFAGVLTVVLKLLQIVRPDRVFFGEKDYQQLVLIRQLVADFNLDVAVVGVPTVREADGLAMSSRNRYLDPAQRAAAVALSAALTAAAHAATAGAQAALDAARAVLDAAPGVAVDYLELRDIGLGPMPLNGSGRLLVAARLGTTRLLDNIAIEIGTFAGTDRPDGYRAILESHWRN
row,SMILES,inhibition
1,Cc1cc(NS(=O)(=O)c2ccc(NC(=O)COc3ccccc3C(C)C)cc2)no1,0% (inactive)
2,CC(NC(=O)c1cn(C)c2ccc(S(=O)(=O)N3CCCC3)cc2c1=O)c1ccc2c(c1)OCCO2 (stereo not given),0% (inactive)
3,O=C(C1CCC1)N1CCc2cc(S(=O)(=O)N3CCc4ccccc4C3)ccc21,7% (inactive)
4,CCOc1ccccc1NC(=O)N1C2CCCC1CC(NC(=O)C1CC1)C2 (stereo not given),6% (inactive)
5,CC(C)CCNC(=O)C(c1cccs1)N(CC1CCCO1)C(=O)Cn1nnc2ccccc21 (stereo not given),0% (inactive)
6,Clc1ccc(OCc2nnc(SCCN3CCCCC3)n2Cc2ccco2)cc1,0% (inactive)
7,CN/C(=C/[N+](=O)[O-])NCCSCc1ccc(CN(C)C)o1,4% (inactive)
8,Cc1cc(C)nc(-n2nc(C)cc2NC(=O)c2ccc(Br)o2)n1,0% (inactive)
9,CN(C)c1nc(N(C)C)nc(N(C)C)n1,2% (inactive)
10,CCOc1ccccc1NC(=O)CSc1nnc2c(CC)c(C)nc(N)n12,0% (inactive)
11,O=C(CNS(=O)(=O)c1ccc(Br)s1)N1CCCC1,0% (inactive)
12,O=C(O)CC(C(=O)Nc1cccc(C(F)(F)F)c1)C1CCCO1 (stereo not given),1% (inactive)
13,O=C(CN(Cc1ccco1)C(=O)c1cc(=O)[nH]c2ccccc12)Nc1ccccc1Br,0% (inactive)
14,CCn1cc(C(=O)NCCCOC)c(=O)c2cc(S(=O)(=O)N(C)C3CCCCC3)ccc21,2% (inactive)
15,O=C1CC(c2ccc(Cl)cc2)n2nc(N3C(=O)c4ccccc4C3=O)nc2N1 (stereo not given),5% (inactive)
16,COc1ccccc1-c1nnc(SCC(=O)N2CC(C)CC(C)C2)o1 (stereo not given),4% (inactive)
17,Cc1ccc(C)c(-n2c(Cc3cc(=O)[nH]c(=O)[nH]3)nnc2SCC(=O)NCc2ccco2)c1,0% (inactive)
18,COc1ccc(S(=O)(=O)Nc2ccc(S(=O)(=O)N3CCCCC3)cc2)cc1OC,0% (inactive)
19,O=C(NCCN1CCCCCC1)c1ccc(CS(=O)(=O)c2ccc(Br)cc2)o1,0% (inactive)
20,CCOC(=O)c1ccc(NC(=O)CCc2nc(-c3cccc(C)c3)no2)cc1,2% (inactive)

row,SMILES,inhibition
1,CC(=O)Nc1ccc(S(=O)(=O)NCC2CCC(C(=O)NCCCN3CCCC3=O)CC2)cc1 (stereo not given),0% (inactive)
2,O=C(NCC1CCCO1)C1CCC(CNS(=O)(=O)c2ccccc2)CC1 (stereo not given),5% (inactive)
3,N#Cc1c(N)nc(SCc2ccncc2)c(C#N)c1-c1cccs1,11% (inactive)
4,O=C(Cc1cccs1)Nc1nnc(CCc2ccccc2)s1,0% (inactive)
5,CCOc1ccc(NS(=O)(=O)c2cc(Cl)ccc2OC)cc1,4% (inactive)
6,CCOc1ccccc1-n1c(SCC(=O)NCc2ccco2)nnc1-c1ccncc1,1% (inactive)
7,O=C(c1ccc(-c2ccccc2)cc1)N1CCN(c2ncccn2)CC1,8% (inactive)
8,CCn1c(SCc2nc(-c3cccs3)no2)nnc1-c1c[nH]c2ccccc12,0% (inactive)
9,CC1(C)Cc2noc(N)c2C(C)(C)N1OC(=O)c1ccco1,0% (inactive)
10,COC(=O)CCn1nnc(-c2ccc(C)cc2)n1,1% (inactive)
11,CC1(C)Cc2c(sc3c2C2=NCCN2C=N3)CO1,0% (inactive)
12,Cc1nn(-c2nc3ccccc3[nH]2)c(N)c1-c1ccccc1,8% (inactive)
13,Cc1c(NC(=O)C(C)OC(=O)c2cc3c4ccccc4n(C)c3s2)c(=O)n(-c2ccccc2)n1C (stereo not given),0% (inactive)
14,Cc1nc2ncnn2c(N2CCC(C(=O)NC3CCCC3)CC2)c1Cc1ccccc1,1% (inactive)
15,COC(=O)c1cc(Br)c(=O)n(Cc2cccnc2)c1,9% (inactive)
16,CCc1cccc(NC(=O)CCc2nc(-c3cccs3)no2)c1,0% (inactive)
17,O=C(Nc1ccc(-c2nc3ncccc3o2)cc1)c1ccc(Br)o1,15% (inactive)
18,COCCN(CCOC)c1ncnc2c1cnn2-c1ccccc1,0% (inactive)
19,CC1CCN(Cc2ccc(NC(=O)C3CCN(c4nnc(-n5cccc5)s4)CC3)cc2)CC1,0% (inactive)
20,CCOC(=O)c1cnn(-c2cc(C)c3cc(C)cc(C)c3n2)c1N,0% (inactive)
